MBD2 inh = inhibitors of MBD2 binding to methylated DNA, primary screen, biochemical, TR-FRET, DNA-binding domain, human; Methyl-CpG-binding domain protein 2 (Homo sapiens), Q9UBB5; MBD2 binding to methylated oligonucleotide; inhibition, % at 4.4 µM; 370,000 compounds, 0.31% hits; in the data active = inhibition above about 13%
Target sequence (Q9UBB5 whole entry, looked up, the tested form may be a part): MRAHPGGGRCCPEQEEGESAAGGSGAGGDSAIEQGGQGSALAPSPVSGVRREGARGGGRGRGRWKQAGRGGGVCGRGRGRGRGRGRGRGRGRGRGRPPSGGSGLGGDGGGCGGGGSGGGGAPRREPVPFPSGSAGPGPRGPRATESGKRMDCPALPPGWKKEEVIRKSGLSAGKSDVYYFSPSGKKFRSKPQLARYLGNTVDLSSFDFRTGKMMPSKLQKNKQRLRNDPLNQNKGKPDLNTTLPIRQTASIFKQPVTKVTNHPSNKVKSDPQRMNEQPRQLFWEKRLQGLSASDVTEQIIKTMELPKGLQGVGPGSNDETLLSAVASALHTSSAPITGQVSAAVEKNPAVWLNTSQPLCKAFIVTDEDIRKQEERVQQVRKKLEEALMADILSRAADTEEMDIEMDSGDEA
PRMT1 FP inh = PRMT1 methyltransferase inhibitors, primary screen, biochemical, fluorescence polarization; 370,000 compounds, 1.3% hits; recombinant PRMT1, activity-based probe fluorescence polarization; AID 652257, 2013; Protein arginine N-methyltransferase 1 (Homo sapiens), Q99873; inhibition, % at 2.79 µM;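 active = inhibition above about 21% made by adding two undisclosed values, limit read from the data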
UHRF1 MBD2 ctr = UHRF1 methylated DNA binding inhibitors, primary screen, counter-screen for MBD2 inhibitor project, biochemical, TR-FRET, human UHRF1, single concentration. UHRF1 binding to methylated oligo. inhibition, % at 4.4 µM. E3 ubiquitin-protein ligase UHRF1 (Homo sapiens), Q96T88. 370,000 compounds, 0.75% hits; in the data active = inhibition above about 21%;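 note: UHRF1 SRA domain binding a hemimethylated CpG hairpin DNA probe; 0% = median of test compound wells and 100% = reference inhibitor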
PfGluPho inh = PfG6PD enzyme inhibitors, primary screen, biochemical, fluorescence intensity, uHTS. glucose-6-phosphate dehydrogenase-6-phosphogluconolactonase (Plasmodium falciparum 3D7). PfGluPho enzyme, NADPH resazurin-diaphorase fluorescence. inhibition, % at 20 µM. 350,000 compounds, 0.78% hits;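 active = inhibition reaching at least a set limit at 20 µM in the primary screen, cut at about 59% in these data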;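 note: 0% = DMSO wells with substrate and 100% = DMSO wells lacking glucose-6-phosphate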
M18AAP inhibitor = PfM18AAP inhibitors, malaria aminopeptidase, primary screen, biochemical, QFRET, recombinant enzyme | H-Glu-NHMec fluorogenic cleavage | M18 aspartyl aminopeptidase (Plasmodium falciparum 3D7) | 290,000 compounds, 1.2% hits | inhibition, % at 7.35 µM | AID 1822, 2009;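 active = inhibition above the campaign mean inhibition over all tested compounds plus 3 SD, cut at about 28% in these data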;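 note: 0% = plate median of test compound wells and 100% = 2 mM ZnCl2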
Starred values were filed as active, the others as inactive; . = not tested or not shown. Rows were chosen to be rich in hits. Some 3.3% of all compounds tested hit in one or more screens of this group.

SMILES	MBD2 inh	PRMT1 FP inh	UHRF1 MBD2 ctr	PfGluPho inh	M18AAP inhibitor
O=C(Nc1nnc(-c2ccccc2Cl)o1)c1cccnc1	1	-3	-2	-13	30*
O=C1c2c([N+](=O)[O-])cc([N+](=O)[O-])cc2S(=O)N1Cc1ccccc1 (stereo not drawn)	-2	21*	-4	62*	52*
CCO[C@@H]1OC(C(=O)O)=C[C@H](c2ccc(C(F)(F)F)cc2)[C@H]1CCCO	-4	-2	77*	-16	8
Cn1c(C(=O)O)ccc1S(=O)(=O)N1CCCCCC1	-6	-1	1	-7	10
CCCCCCCN(C(=O)CCl)c1ccccc1C	1	47*	5	2	-6
O=c1[nH][nH]c(-c2ccccc2O)c1C(C[N+](=O)[O-])c1ccccc1 (stereo not drawn)	-6	0	-8	-23	21
Cc1c(C(=O)NN2CCOCC2)oc2ccccc12	0	4	2	-1	0
COc1ccc([N+](=O)[O-])cc1NC(=O)C(C)Sc1nc(C)c(C)c(C)n1 (stereo not drawn)	-1	-2	61*	23	0
O=C(O)c1ccc(N=C2c3ccccc3-c3ccccc32)cc1	1	-3	3	21	.
NS(=O)(=O)c1ccc(NC(=O)CCC(=O)O)cc1	-4	-2	0	.	.
CCOC(=O)c1cnc2ccccc2c1Nc1ccc(C(=O)O)cc1	3	3	26*	-34	2
Cc1cnc(NC(=O)C2C(=O)c3ccccc3S(=O)(=O)N2C)s1 (stereo not drawn)	-2	3	-1	-28	.
CC(C)(C)c1ccc(-c2nnc(SCC(=O)Nc3ccc(S(=O)(=O)Nc4nccs4)cc3)n2Cc2ccco2)cc1	-1	22*	1	.	.
NNc1ccc([N+](=O)[O-])c2[nH][nH]c(=O)c12	5	40*	40*	46	.
Cc1ccc(-c2nnc(SCC(=O)Nc3ccc4c(c3)OCCO4)n2-c2ccc(C)cc2)cc1	-2	1	5	.	.
CCCS(=O)(=O)N1CCN(Cc2ccco2)CC1	-2	1	25*	14	17
COc1cccc(-c2nnc(SCC(=O)Nc3cccc4ccccc34)n2Cc2ccco2)c1	3	17	1	.	.
O=c1[nH]c(C2CCN(S(=O)(=O)c3ccc4c(c3)OCCO4)CC2)nc2c1nnn2Cc1ccc(F)cc1	5	3	27*	-16	-9
C[C@H](CO)N1C[C@H](C)[C@H](CN(C)C(=O)Nc2cccc(F)c2)OCc2cnnn2CCCC1=O	1	4	3	.	.
Cc1c(CN2CCC(n3nccc3NC(=O)C3CC3)CC2)[nH]c2ccccc12	-3	1	2	0	3
CC(C)C[C@@H]1COc2cc(Br)ccc2S(=O)(=O)N1Cc1cn(Cc2ccc(F)cc2)nn1	2	0	0	.	.
CCOC(=O)N1CCN(C(=O)c2ccc3c(c2)sc2nc(-c4ccc(OC)cc4)cn23)CC1	2	3	-2	13	9
CC1CN(C(=O)c2ccccc2Oc2ccccc2)CC(C)O1 (stereo not drawn)	4	-3	33*	3	-9
CCOC(=O)C1CCCN(C2CC(=O)N(c3ccc(C)cc3)C2=O)C1 (stereo not drawn)	2	19	5	-3	-64
O=S1(=O)c2c(cccc2N2CCSCC2)Oc2ccccc2CN1Cc1cn(Cc2ccc(Cl)cc2)nn1	-1	1	4	.	.
SMILES	MBD2 inh	PRMT1 FP inh	UHRF1 MBD2 ctr	PfGluPho inh	M18AAP inhibitor
CCCCOc1ccc(-c2nc(=S)[nH][nH]2)cc1	3	22*	0	3	-23
COc1ccccc1OCC(=O)Nc1cc(S(=O)(=O)N2CCCCC2)ccc1N1CCCCC1	10	-2	27*	20	-6
C/C(=C(/CCO)SSCC1CCCO1)N(C=O)Cc1cnc(C)nc1N (stereo not drawn)	-2	24*	2	1	.
O=C(Nc1ccc(Br)c(C(F)(F)F)c1)[C@@H]1CC=C[C@@H]2CCN(CC3CC3)C(=O)[C@@H]21	-2	2	0	.	.
COc1ccc2ccccc2c1C(O)c1nccn1C (stereo not drawn)	-5	85*	4	7	-8
CC(C)[C@H]1/C(=C/C2CC2)N2C(=O)C[C@H](c3cccc(C(F)(F)F)c3)N=C2N1Cc1ccc2c(c1)OCO2	-7	-5	-1	.	.
O=C(Cn1cc(COc2ccc(Br)cc2[N+](=O)[O-])nn1)c1ccc(O)cc1	8	3	24*	16	.
O=C(CCOc1ccccc1)Nc1ccccc1	4	4	0	4	7
CCOC(=O)C1=C(O)c2ccccc2C(=O)/C1=C\c1ccc(CC)cc1	.	.	.	94*	-15
CSc1nc2ccccc2n1Cc1cccc(F)c1	4	-2	16	-19	-9
Cc1ccc(S(=O)(=O)NC2=NCN(CCOC(=O)c3ccc([N+](=O)[O-])cc3)CN2)cc1	2	1	60*	-12	-2
CCCCCCSc1cc(-c2nc3ccc(Cl)cn3c2NC2CCCCC2)ccc1OC	0	1	58*	8	.
COc1ccc(CNCC#Cc2ccc(C(F)(F)F)cc2)c(OC)c1	-8	0	0	.	.
CCN1CCc2c(sc(NC(=O)c3ccc(C(=O)c4ccccc4)cc3)c2C(N)=O)C1	7	3	3	4	-3
COc1ccc(OC)c(S(=O)(=O)Nc2ccc(C(=O)Nc3cc(C)on3)cc2)c1	-5	-3	-2	.	.
Cc1ccc(SCCNC(=O)/C=C/c2ccccc2Cl)cc1	8	6	27*	31	-15
CCOC(=O)C1CSCCS(=O)(=O)N1Cc1ccccc1F (stereo not drawn)	2	1	2	.	.
CCOC(=O)C1=C(C)N=c2s/c(=C\c3ccc(OCC(=O)O)cc3)c(=O)n2C1c1ccc(OC(C)C)cc1 (stereo not drawn)	-3	30*	0	-27	9
COc1cc(/C=N/NC(=O)c2cc(O)cc(O)c2)ccc1OC(=O)c1ccccc1	10	4	28*	4	9
Cc1cc(O)c(C(=O)/C=C/c2cccc([N+](=O)[O-])c2)c(=O)o1	-3	-3	0	-5	9
Nc1ccc(C(=O)OCCCc2nc3cc4ccccc4cc3[nH]2)cc1	-6	-4	-1	27	-8
COc1cc(NC(=O)[C@H]2O[C@@H](n3ccc(N)nc3=O)[C@H](O)[C@@H]2O)cc(OC)c1OC	4	4	43*	.	.
O=C(Cn1nc(-c2ccccc2Cl)ccc1=O)Nc1ccc(Br)cc1	1	-1	-2	-3	1
CC(C)(C)N(Cc1cn(Cc2ccccc2)nn1)S(=O)(=O)c1ccccc1Br	-6	0	5	.	.
CCOc1ccc(N2C(=O)CC(SCCN)C2=O)cc1 (stereo not drawn)	-2	22*	4	-3	-45
C/C(CC(=O)NCc1ccco1)=N\NC(=O)CC#N	0	2	0	5	30*
C#CCOCCOCCOCCNc1nc(N2CCN(C(=O)CCCCCCCCCCNC(=O)[C@H](CCCCN)n3cc(C)nn3)CC2)nc(N2CCN(C(=O)CCCCCCCCCCNC(=O)[C@H](CCCN=C(N)N)n3cc(C[C@@H](C)CC)nn3)CC2)n1	.	.	.	60*	.

Screens deposited in PubChem by several laboratories.
